The results in this text go back to PubChem BioAssay.

The structures appear in SMILES notation. Results filed as inconclusive are left out. Calls of active or inactive are those of the source. Unless noted, how the calls were made is not given here.

Assay [1] deals with GTPase HRas (Homo sapiens) (UniProt P01112). In words: Ras wt fluorescent GTP loading blockade – biochemical, wildtype, multiplex bead flow cytometry, dose response (AID 1335;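 active means fitted half-maximal concentration within 10 nM to 100 µM, steepness 0.5 to 2, significant signal drop, low assay interference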). Conditions: bead-based flow cytometry, Bodipy-GTP binding to GST-Ras; at 100 µM (top of the series).
Chain of GTPase HRas (Homo sapiens) (P01112 whole entry, looked up): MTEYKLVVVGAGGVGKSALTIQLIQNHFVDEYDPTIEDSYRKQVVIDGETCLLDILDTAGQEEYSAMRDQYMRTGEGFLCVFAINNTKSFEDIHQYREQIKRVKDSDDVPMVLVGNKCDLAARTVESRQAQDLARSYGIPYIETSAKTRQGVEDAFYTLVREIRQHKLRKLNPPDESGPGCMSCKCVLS
Assay [2] is described as follows: rapamycin-like changes in RPL19A-GFP expression – cell-based, S. cerevisiae, multiplex flow cytometry, primary screen (AID 1862; in the data active means percent of DMSO control GFP below about 86%;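 further: lower values mimic rapamycin by blocking the RPL19A rise seen in DMSO cells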). As to conditions: S. cerevisiae RPL19A-GFP strain, flow cytometry fluorescence, 3 h; at 10 µM; stronger effect = lower value. (In flow cytometry, cells or beads pass a laser one at a time.)
The nature of assay [3]: TOR pathway GLN3 branch reporter MEP2-GFP changes – S. cerevisiae, multiplex flow cytometry, primary screen (AID 1867;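 active means GFP response, as percent of the DMSO control, above the screen-wide mean plus 3 SD, about 139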;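 further: median GFP channel fluorescence of barcode-gated MEP2-GFP cells measured by flow cytometry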). Conditions: S. cerevisiae MEP2-GFP strain, 3 h, at 10 µM, stronger effect = higher value.
Assay [4] can be described thus: TOR pathway RTG branch CIT2 reporter changes – S. cerevisiae, GFP fusion, multiplex flow cytometry, primary screen (AID 1870;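 active means percent response above a set limit, the screen-wide mean plus 3 SD, cut at about 130% in these data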;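 further: barcoded CIT2-GFP strain pooled with four other GFP strains with rapamycin as positive control; median GFP fluorescence per well over plate mean of DMSO wells so 100% = DMSO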). Conditions: S. cerevisiae CIT2-GFP expression, 3 h, at 10 µM, stronger effect = higher value.
The nature of assay [5]: TOR pathway LAP4-GFP level changes – S. cerevisiae, multiplex flow cytometry, primary screen (AID 1873;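 active means GFP signal, as percent of the solvent control, above the screen mean plus 3 SD, about 149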). As to conditions: S. cerevisiae LAP4-GFP expression, 3 h, at 10 µM, stronger effect = higher value.
Assay [6] is described as follows: yeast AGP1-GFP level changes, GLN3 branch – cell-based, multiplex flow cytometry, S. cerevisiae, primary screen (AID 1887;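 active means GFP signal above the screen-wide mean plus 3 SD, that is over about 124.5% of the solvent control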;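 further: AGP1-GFP fusion strain of S. cerevisiae within a five-strain barcoded multiplex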). Conditions: 3 h, at 10 µM, stronger effect = higher value.
The nature of assay [7]: reduced mouse 2C T cell binding to pMHC/ICAM-1 vesicles – MLPCN validation set, flow cytometry, LFA-1/ICAM-1 modulator project, pilot screen (AID 2523;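 active means response below a set limit, under 55% cells CD8-positive and vesicle-bound, and CD8 cells' 90th-percentile brightness under 279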;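 on vesicle binding response: mean PE anti-B7-1 fluorescence of CD8+ cells relative to row control; 100% = QL9-loaded vesicles with DMSO vehicle in the same plate row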). Conditions: 2C mouse CD8+ T cells, at 7 µM, stronger effect = lower value; double positive events: measured here: CD8+/vesicle+ event percentage.
The target in assay [8] is Integrin beta-1 (Homo sapiens) + Integrin alpha-4 (Homo sapiens) (UniProt P13612+P05556). The assay is described as follows: alpha4beta1 integrin LIBS antibody binding reduction – U937 cells, HUTS-21 mAb, flow cytometry, validation set, VLA-4 allosteric modulator project, pilot screen (AID 2674;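 active means inhibition above 50%, about 3 SD of the validation set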;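 further: antibody binding induced by the VLA-4 ligand LDV present at three times its Kd; 0% = LDV ligand with antibody and no compound and 100% = antibody without LDV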). As to conditions: HUTS-21 LIBS mAb binding, at 6.7 µM, stronger effect = higher value.
Chain of Integrin beta-1 (Homo sapiens) + Integrin alpha-4 (Homo sapiens) (P05556 whole entry, looked up): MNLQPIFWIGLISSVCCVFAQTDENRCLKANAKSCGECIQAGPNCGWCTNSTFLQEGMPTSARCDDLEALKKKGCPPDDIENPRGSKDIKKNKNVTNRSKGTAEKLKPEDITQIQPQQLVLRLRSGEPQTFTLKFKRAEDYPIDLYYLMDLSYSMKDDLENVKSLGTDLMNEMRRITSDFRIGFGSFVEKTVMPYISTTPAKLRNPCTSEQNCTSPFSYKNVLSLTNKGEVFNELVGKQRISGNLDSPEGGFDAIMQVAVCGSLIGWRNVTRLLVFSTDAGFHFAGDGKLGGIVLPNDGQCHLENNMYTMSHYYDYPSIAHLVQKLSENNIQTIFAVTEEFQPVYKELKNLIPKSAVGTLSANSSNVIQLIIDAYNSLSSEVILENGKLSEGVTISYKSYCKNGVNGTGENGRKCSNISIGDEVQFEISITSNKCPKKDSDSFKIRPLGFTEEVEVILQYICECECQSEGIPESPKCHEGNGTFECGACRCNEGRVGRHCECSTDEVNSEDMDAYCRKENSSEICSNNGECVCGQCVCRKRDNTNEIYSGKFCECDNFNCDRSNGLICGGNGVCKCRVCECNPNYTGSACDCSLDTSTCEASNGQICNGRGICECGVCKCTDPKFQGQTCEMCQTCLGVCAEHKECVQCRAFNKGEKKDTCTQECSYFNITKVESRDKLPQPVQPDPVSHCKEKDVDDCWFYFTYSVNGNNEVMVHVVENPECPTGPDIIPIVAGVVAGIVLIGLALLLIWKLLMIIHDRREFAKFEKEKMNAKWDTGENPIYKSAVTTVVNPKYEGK
Chain of Integrin beta-1 (Homo sapiens) + Integrin alpha-4 (Homo sapiens) (P13612 whole entry, looked up): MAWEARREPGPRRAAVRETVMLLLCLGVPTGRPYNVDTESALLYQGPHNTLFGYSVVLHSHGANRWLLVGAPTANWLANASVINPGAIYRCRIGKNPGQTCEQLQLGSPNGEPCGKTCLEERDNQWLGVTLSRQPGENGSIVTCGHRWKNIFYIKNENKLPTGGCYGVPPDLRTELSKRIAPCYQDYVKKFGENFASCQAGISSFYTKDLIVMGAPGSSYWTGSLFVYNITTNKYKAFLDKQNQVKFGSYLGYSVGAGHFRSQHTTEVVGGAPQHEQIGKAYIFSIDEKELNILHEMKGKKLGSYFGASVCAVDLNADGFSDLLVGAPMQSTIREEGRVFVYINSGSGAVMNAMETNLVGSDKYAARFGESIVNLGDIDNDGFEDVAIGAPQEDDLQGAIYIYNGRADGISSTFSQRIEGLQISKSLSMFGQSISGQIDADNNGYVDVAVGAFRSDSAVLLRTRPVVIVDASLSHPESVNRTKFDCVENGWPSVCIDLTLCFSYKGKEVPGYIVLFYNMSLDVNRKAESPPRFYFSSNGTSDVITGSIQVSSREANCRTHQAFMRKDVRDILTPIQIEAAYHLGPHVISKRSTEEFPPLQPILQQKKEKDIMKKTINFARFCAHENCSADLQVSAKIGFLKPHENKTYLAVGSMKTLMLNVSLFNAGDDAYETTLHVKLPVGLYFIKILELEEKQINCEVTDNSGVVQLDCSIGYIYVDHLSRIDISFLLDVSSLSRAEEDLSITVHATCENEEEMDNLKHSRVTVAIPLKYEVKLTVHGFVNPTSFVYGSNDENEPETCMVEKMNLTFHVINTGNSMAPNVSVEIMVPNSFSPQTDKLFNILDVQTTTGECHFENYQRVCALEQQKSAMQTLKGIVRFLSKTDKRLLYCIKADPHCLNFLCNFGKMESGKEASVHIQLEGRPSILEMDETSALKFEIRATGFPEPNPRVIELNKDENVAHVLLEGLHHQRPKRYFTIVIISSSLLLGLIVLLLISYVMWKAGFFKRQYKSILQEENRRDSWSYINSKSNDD

The nature of assay [9]: calorie-restriction mimetic ROS inhibitors, yeast – validation compound set, pilot screen (AID 2706;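 active means superoxide response below 65% of plate, a cut near 3 SD across the whole screen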;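 further: yeast exposed to compound for one week at 30 degrees C before staining; 100% = mean of all compound wells on the same plate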). Conditions: S. cerevisiae aging, superoxide DHE fluorescence; at 10 µM; stronger effect = lower value.
The target of assay [10] is Beta-adrenergic receptor kinase 1 (Homo sapiens) (UniProt P25098). In words: GRK2 binders displacing RNA aptamer, biochemical, validation, human GRK2, bead flow cytometry (AID 488806;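 active means aptamer binding inhibition above 30%, about 3 SD of noise from non-fluorescent compounds; inactive means inhibition at or below 30%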). As to conditions: bead-bound GRK2, FAM-aptamer displacement, at 10 µM, stronger effect = higher value.
Chain of Beta-adrenergic receptor kinase 1 (Homo sapiens) (P25098 whole entry, looked up): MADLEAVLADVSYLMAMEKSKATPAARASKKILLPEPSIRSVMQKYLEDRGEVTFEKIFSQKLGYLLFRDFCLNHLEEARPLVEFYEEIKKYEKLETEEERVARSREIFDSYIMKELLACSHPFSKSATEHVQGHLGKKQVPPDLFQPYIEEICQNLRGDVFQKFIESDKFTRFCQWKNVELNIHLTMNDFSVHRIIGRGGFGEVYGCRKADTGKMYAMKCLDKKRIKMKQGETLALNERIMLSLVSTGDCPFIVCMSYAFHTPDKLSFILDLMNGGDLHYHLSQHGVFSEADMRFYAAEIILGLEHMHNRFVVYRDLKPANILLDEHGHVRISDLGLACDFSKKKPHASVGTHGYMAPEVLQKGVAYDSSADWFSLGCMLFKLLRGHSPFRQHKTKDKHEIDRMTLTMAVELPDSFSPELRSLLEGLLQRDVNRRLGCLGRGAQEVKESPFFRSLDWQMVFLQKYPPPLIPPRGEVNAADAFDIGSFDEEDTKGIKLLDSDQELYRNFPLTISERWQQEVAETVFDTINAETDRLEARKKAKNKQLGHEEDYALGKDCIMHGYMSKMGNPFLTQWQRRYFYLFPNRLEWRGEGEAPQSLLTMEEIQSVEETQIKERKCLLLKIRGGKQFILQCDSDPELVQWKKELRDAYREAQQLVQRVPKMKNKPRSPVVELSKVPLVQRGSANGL
The target in assay [11] is Beta-2 adrenergic receptor (Homo sapiens) (UniProt P07550). In words: agonist-induced loss of surface beta2AR – cell-based, FAP fluorogen, flow cytometry, validation set, pilot screen (AID 504459;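 active means percent response above 42, roughly 3 SD of non-fluorescent test compounds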;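 further: agonist-driven loss of surface beta2AR via internalization measured by FAP dye flow cytometry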). As to conditions: Am2.2-beta2AR cells, at 10 µM, stronger effect = higher value.
Chain of Beta-2 adrenergic receptor (Homo sapiens) (P07550 whole entry, looked up): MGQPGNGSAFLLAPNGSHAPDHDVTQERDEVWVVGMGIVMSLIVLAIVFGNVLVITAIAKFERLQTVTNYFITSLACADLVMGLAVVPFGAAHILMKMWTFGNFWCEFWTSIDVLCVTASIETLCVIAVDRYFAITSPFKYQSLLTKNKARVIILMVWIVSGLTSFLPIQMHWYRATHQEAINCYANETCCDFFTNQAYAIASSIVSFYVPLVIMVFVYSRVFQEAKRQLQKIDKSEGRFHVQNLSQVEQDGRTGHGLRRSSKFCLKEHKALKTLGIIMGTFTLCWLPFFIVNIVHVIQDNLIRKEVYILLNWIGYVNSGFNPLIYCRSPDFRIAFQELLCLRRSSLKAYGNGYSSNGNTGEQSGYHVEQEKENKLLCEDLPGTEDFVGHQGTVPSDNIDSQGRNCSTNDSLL
For assay [12], the target named is AP-2 complex subunit beta (Homo sapiens) (UniProt P63010). In words: beta-arrestin/AP2 interaction blockers – biochemical, validation set, GST-AP2 beads, flow cytometry, pilot screen (AID 504541;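 active means inhibition above 54%, about 3 SD of non-fluorescent compounds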;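 further: AP2 carries R879A mutation and is captured from E. coli lysate; bead-bound FITC arrestin peptide fluorescence measuring arrestin peptide binding to AP2; 0% = DMSO wells and 100% = excess unlabeled arrestin peptide control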). Conditions: FITC arrestin peptide, at 10 µM, stronger effect = higher value.
A short description of assay [13]: cytosolic pH regulators acting via V-ATPase – S. cerevisiae, pHLuorin, HTS validation (AID 504600; in the data active means response above about 15%;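 further: plate controls were DMSO for no effect and reference compound for full effect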). As to conditions: V-ATPase proton transport, at 10 µM, stronger effect = higher value.
Assay [14] concerns anti-desmoglein-3 scFv antibody binding to human DSG3. The assay is described as follows: blockers of pathogenic pemphigus antibody–desmoglein-3 binding – biochemical, validation compound set, bead-based, flow cytometry, pilot screen (AID 588368;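 active means binding below the plate cutoff, the plate median minus 3 SD, with a reading above zero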;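 further: signal is the median channel fluorescence of bead-bound GFP antibody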). Conditions: Protein G beads, DSG3-Fc, scFv-GFP binding, at 10 µM, stronger effect = lower value.
In assay [15] the test system is Botulinum neurotoxin type F light chain protease (Clostridium botulinum). In words: Clostridium botulinum type F light chain protease inhibitors, microsphere substrate cleavage, validation (AID 588459). Conditions: multiplex microsphere protease substrate cleavage assay, flow cytometry; at 10 µM; stronger effect = higher value.
Assay [16] deals with Botulinum neurotoxin type A (Clostridium botulinum) (UniProt P0DPI0). The assay is described as follows: BoNT/A light chain protease inhibitors, biochemical, multiplex microsphere flow cytometry, validation set (AID 588460). Conditions: at 10 µM, stronger effect = higher value.
Chain of Botulinum neurotoxin type A (Clostridium botulinum) (P0DPI0 whole entry, looked up): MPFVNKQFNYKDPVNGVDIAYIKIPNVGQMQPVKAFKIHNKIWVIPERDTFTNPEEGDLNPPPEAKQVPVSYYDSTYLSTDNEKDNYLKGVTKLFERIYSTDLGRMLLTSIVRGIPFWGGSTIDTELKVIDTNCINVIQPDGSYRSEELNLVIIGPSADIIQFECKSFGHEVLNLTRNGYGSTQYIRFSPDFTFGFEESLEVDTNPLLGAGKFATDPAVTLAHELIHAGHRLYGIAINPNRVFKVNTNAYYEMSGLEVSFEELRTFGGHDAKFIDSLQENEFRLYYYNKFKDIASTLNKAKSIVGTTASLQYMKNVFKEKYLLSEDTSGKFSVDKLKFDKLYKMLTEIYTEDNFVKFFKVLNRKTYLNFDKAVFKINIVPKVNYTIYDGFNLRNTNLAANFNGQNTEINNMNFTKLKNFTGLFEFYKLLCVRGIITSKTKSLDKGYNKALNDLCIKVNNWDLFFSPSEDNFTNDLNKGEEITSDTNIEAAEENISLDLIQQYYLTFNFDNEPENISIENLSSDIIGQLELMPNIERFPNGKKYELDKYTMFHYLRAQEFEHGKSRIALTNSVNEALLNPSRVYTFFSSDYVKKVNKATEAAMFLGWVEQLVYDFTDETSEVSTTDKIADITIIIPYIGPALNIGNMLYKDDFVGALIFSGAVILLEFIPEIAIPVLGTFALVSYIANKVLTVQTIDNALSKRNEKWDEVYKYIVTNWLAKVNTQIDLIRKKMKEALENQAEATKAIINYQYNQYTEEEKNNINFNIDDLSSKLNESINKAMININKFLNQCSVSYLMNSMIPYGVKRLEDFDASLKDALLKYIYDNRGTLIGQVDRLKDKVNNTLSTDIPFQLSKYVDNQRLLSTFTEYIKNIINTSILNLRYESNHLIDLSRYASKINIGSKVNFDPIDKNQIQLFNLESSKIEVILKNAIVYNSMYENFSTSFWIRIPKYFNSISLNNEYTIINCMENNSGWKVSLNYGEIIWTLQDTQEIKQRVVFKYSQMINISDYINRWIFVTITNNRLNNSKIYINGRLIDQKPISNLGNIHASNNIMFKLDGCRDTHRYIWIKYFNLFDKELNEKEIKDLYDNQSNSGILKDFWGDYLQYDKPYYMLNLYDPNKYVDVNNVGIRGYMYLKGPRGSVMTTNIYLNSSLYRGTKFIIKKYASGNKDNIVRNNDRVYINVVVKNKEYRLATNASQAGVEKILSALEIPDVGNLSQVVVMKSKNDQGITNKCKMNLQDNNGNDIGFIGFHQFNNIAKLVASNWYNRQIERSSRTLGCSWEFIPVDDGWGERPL
Assay [17] deals with Lethal factor (Bacillus anthracis) (UniProt P15917). The assay is described as follows: Bacillus anthracis lethal factor inhibition, microsphere flow cytometry protease assay, validation at 10 µM (AID 588461). Conditions: multiplex microsphere protease cleavage assay, stronger effect = higher value.
Assay [18] can be described thus: Nile Red efflux blockade in pump-expressing yeast – validation compound set, multiplex, phenotypic, pilot screen (AID 588506;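 active means efflux inhibition above 0.42, the validation set average plus 4 SD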;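 further: Nile Red retained in cells so higher fluorescence means more efflux inhibition; 0 = negative control wells and 1 = enniatin B 25 µM full block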). Conditions: S. cerevisiae pump-expressing triplex, Nile Red efflux flow cytometry; at 10 µM; stronger effect = higher value.
The target in assay [19] is ATP-binding cassette sub-family B member 6 (Homo sapiens) (UniProt Q9NP58). The assay is described as follows: blockers of ABCB6-driven porphyrin uptake – K562-ABCB6 cells, flow cytometry, validation set, pilot screen (AID 588550;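 active means inhibition above the screen-wide mean plus 3 SD, about 51%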;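 further: 0% = DMSO wells and 100% = benzethonium chloride 70 µM positive control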). Conditions: K562-ABCB6 porphyrin accumulation, 1 h, at 10 µM, stronger effect = higher value.
A short description of assay [20]: AML differentiation inducers, ER-HoxA9 marrow cells – cell-based, GFP/MAC1 double positive, flow cytometry, validation set, primary screen (AID 588685;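 active means differentiation response of at least 50%, scaled between solvent and reference control, from cells with both markers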;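 further: compound exposure lasts four days before antibody staining and flow analysis; 0% = DMSO wells and 100% = 5 µM fulvestrant positive control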). As to conditions: stronger effect = higher value.

`O=C1CN=C(c2ccccc2)c2cc(Br)ccc2N1Cc1cc(=O)n2ccccc2n1`: the GTP binding, percent of control in [1] was determined as 64.5%.
Same read-out and setting: the value for `CCOc1ccc(C2SCC(=O)Nc3c2c(C)nn3C2CCOC(C)(C)C2)cc1` (stereo not given) was 150%; that for `O=c1[nH]c(=S)[nH]c(O)c1N=Nc1cc2c(cc1[N+](=O)[O-])OCO2` was 66.6%; that for `CCOC(=O)c1c(NC(=O)c2c(N)n(CCCOC)c3nc4ccccc4nc23)sc2c1CCCC2` was 144%.
For `O=C(O)c1cn(Cc2ccc(Br)cc2)c2ccccc12`, the GTP binding, percent of control in assay [1] was 104%.
As a reminder, the inhibition is the change of the read-out against control, counted positive when it falls. Regarding `OC1CCCCC1N1CCC(c2ccccc2)CC1` (stereo not given), in assay [2], the percent of DMSO control GFP was 92.8% (inactive). In addition, the figures for the GFP response vs DMSO in assay [3] and in assay [5] were 133% (inactive) and 70.4% (inactive), respectively. Further, in assay [4], the percent response of DMSO control is 91.3% (inactive). In assay [6], the GFP response, % of DMSO was 89.4% (inactive). This molecule came in with a double positive events in [7] of 62.4%. For the same molecule, in [7], the vesicle binding response is 171% (inactive). For the same molecule, the inhibition was 5.49% (inactive) in assay [8]; -5.17% (inactive) in [12]; 8.9% (inactive) in [15]; -1% (inactive) in assay [16]; 6.3% (inactive) in [17]; 15% (inactive) in assay [19]. The superoxide response (% of plate) in assay [9] was 110% (inactive). For the same molecule, the aptamer binding inhibition in assay [10] was 3% (inactive). The values for the response in assay [11] and in [13] were -8.3% (inactive) and 2.23% (inactive), respectively. In [14], the binding (% of control) was 127% (inactive). For the same molecule, the efflux inhibition (fraction of control) in assay [18] is 0.52 (active). Moreover, the differentiation response in assay [20] is -1.64% (inactive).
As to `O=c1c2ccccc2[se]n1-c1ccccc1`, the percent of DMSO control GFP in [2] was 99.6% (inactive). Moreover, the results for the GFP response vs DMSO in [3] and in [5] were 94.6% (inactive) and 94.4% (inactive), respectively. Further, in assay [4], the percent response of DMSO control was 110% (inactive). In addition, the GFP response, % of DMSO in assay [6] was 99.2% (inactive). This molecule also returned a double positive events in [7] of 57.5%. Besides, in assay [7], the vesicle binding response is 111% (inactive). The inhibition was 15.4% (inactive) in assay [8]; 116% (active) in [12]; 33.2% (active) in assay [15]; 92.6% (active) in [16]; -9.3% (inactive) in assay [17]; 5% (inactive) in assay [19]. Moreover, in [9], the superoxide response (% of plate) was 120% (inactive). Moreover, the aptamer binding inhibition in assay [10] is 5% (inactive). The response is 12.7% (inactive) in assay [11] and -0.76% (inactive) in [13]. In [14], the binding (% of control) is 9.72% (active). Moreover, the efflux inhibition (fraction of control) in [18] was 37.3 (active). Also, the differentiation response in [20] is 0.41% (inactive).
